Residual activity data for twelve compounds are collected here from ChEMBL document CHEMBL2218924, “A broad activity screen in support of a chemogenomic map for kinase signalling research and drug discovery” (Biochem J, 2013).

Test [1] has as its target Aurora kinase B (Homo sapiens) (UniProt Q96GD4). As to conditions: at 1 µM.
Test [2] shares this target. As to conditions: at 10 µM.
Test [3] concerns the target Tyrosine-protein kinase receptor UFO (Homo sapiens) (UniProt P30530). As to conditions: at 1 µM.
The target is the same in test [4]. As to conditions: at 10 µM.
Test [5] concerns the target Tyrosine-protein kinase Blk (Homo sapiens) (UniProt P51451). The note with it: at 1 µM.
For test [6] the target is unchanged. The note with it: at 10 µM.
In test [7] the target is T1, Mitogen-activated protein kinase kinase kinase 5 (Homo sapiens) (UniProt Q99683).
T1 sequence (whole entry): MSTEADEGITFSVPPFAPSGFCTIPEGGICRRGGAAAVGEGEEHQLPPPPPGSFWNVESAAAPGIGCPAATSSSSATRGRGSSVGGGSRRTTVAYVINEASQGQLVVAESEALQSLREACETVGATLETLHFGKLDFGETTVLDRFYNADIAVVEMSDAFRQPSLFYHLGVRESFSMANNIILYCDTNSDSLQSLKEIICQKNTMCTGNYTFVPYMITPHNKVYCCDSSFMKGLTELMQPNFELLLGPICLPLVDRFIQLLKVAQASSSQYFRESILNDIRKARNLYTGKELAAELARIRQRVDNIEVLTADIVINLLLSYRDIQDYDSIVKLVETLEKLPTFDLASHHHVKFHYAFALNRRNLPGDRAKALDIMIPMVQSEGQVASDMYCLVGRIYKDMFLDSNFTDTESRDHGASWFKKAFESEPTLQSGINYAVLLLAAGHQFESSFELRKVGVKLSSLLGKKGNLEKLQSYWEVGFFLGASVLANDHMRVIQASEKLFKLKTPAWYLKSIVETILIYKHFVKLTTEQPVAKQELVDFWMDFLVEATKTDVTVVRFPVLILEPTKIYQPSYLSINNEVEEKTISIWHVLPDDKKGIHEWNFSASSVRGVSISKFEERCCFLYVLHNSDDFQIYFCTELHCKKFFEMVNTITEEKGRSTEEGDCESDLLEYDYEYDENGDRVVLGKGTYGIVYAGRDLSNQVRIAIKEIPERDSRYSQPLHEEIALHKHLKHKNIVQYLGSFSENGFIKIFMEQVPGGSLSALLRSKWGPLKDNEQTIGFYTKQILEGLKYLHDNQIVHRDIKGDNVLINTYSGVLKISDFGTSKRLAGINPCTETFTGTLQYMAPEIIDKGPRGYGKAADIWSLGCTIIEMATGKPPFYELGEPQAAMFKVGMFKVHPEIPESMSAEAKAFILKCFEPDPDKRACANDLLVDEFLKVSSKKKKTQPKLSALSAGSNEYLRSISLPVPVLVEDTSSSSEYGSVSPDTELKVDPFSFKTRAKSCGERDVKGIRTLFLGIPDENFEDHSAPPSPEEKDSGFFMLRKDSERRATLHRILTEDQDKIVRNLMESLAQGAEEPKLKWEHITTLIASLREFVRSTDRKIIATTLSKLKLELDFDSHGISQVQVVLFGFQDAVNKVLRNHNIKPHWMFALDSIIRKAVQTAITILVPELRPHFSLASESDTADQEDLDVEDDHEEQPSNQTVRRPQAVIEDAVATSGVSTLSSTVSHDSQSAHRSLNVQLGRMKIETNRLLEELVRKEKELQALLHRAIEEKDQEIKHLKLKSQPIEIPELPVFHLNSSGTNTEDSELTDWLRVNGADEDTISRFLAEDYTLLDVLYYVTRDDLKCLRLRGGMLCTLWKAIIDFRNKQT
As to conditions: at 10 µM.

Test [8] deals with Tyrosine-protein kinase ABL2 (Homo sapiens) (UniProt P42684). As to conditions: at 1 µM.
Sequence of Tyrosine-protein kinase ABL2 (Homo sapiens) (P42684 whole entry): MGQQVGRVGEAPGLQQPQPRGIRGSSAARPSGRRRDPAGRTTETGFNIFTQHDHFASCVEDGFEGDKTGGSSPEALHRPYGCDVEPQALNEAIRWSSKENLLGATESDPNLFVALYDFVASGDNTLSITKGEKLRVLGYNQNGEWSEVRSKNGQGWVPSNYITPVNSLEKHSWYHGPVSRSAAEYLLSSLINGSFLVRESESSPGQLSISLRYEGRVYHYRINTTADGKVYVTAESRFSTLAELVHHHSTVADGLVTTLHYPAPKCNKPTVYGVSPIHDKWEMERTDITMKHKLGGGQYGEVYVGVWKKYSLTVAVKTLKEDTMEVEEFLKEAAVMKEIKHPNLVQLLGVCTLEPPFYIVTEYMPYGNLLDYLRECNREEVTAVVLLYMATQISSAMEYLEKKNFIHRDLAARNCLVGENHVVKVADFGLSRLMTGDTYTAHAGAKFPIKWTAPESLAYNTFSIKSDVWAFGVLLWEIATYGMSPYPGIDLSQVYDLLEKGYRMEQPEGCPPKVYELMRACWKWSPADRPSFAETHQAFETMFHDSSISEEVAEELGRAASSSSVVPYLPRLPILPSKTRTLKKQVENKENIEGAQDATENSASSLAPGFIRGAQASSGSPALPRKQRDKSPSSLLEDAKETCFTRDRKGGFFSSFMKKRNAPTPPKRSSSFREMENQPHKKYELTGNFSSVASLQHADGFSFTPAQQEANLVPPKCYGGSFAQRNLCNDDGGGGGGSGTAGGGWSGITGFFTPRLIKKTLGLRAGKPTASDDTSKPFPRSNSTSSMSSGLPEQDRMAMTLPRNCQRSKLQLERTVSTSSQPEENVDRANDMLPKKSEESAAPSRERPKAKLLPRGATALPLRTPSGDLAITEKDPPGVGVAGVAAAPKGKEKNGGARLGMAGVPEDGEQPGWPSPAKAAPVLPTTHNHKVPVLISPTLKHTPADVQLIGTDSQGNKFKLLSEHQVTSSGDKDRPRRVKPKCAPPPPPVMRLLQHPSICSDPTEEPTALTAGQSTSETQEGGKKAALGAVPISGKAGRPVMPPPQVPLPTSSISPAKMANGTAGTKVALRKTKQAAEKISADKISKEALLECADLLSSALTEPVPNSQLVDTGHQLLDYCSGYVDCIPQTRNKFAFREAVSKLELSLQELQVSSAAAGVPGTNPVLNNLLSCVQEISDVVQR
Test [9] has the same target. The note with it: at 10 µM.
The target of test [10] is T2, Aurora kinase C (Homo sapiens) (UniProt Q9UQB9).
T2 sequence (whole entry): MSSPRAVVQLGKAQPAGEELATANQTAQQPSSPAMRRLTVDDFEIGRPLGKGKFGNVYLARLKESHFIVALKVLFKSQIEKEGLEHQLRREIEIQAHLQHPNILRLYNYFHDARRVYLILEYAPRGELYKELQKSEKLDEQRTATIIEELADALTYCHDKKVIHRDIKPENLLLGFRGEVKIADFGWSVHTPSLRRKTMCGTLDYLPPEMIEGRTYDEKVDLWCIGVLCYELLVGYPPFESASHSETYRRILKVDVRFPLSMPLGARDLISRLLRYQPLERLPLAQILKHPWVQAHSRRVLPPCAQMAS
The note with it: at 1 µM.

In test [11] the target is T2, Aurora kinase C (Homo sapiens). The note with it: at 10 µM.
Test [12] has as its target Protein-tyrosine kinase 6 (Homo sapiens) (UniProt Q13882). The note with it: at 1 µM.
For test [13] the target is unchanged. As to conditions: at 10 µM.
Test [14] has as its target Tyrosine-protein kinase BTK (Homo sapiens) (UniProt Q06187). As to conditions: at 1 µM.
Test [15] shares this target. As to conditions: at 10 µM.
The target in test [16] is Tyrosine-protein kinase ABL1 (Homo sapiens) (UniProt P00519). The note with it: at 1 µM.
Sequence of Tyrosine-protein kinase ABL1 (Homo sapiens) (P00519 whole entry): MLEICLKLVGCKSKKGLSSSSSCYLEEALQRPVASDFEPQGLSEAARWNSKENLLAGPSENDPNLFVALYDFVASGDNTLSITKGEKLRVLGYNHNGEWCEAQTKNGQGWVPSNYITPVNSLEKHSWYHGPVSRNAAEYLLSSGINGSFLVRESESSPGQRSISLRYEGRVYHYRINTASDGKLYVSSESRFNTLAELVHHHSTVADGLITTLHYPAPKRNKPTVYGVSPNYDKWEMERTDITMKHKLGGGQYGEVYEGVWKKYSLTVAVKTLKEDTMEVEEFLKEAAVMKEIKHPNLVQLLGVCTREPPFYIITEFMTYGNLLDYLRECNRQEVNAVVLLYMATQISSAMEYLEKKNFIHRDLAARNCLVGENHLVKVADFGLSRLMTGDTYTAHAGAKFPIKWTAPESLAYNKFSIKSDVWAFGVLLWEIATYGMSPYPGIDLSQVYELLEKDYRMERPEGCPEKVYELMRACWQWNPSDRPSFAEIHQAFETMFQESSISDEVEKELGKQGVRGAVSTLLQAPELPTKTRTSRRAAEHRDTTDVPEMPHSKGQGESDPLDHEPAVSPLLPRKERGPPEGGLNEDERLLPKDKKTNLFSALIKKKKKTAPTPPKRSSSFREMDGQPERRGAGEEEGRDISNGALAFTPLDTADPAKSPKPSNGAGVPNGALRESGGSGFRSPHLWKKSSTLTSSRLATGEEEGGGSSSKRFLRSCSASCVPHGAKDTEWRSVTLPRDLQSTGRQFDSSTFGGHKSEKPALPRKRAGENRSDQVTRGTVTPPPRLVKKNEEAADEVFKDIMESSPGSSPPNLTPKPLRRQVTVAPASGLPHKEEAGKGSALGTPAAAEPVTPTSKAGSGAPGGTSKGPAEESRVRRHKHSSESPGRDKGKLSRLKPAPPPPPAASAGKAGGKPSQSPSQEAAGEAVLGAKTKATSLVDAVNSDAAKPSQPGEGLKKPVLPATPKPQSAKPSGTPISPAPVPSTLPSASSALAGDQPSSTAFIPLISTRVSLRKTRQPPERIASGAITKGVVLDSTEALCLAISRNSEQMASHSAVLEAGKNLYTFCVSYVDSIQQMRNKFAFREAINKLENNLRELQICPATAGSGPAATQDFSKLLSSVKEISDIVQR
For test [17] the target is unchanged. As to conditions: at 10 µM.
The target of test [18] is T3, Aurora kinase A (Homo sapiens) (UniProt O14965).
T3 sequence (whole entry): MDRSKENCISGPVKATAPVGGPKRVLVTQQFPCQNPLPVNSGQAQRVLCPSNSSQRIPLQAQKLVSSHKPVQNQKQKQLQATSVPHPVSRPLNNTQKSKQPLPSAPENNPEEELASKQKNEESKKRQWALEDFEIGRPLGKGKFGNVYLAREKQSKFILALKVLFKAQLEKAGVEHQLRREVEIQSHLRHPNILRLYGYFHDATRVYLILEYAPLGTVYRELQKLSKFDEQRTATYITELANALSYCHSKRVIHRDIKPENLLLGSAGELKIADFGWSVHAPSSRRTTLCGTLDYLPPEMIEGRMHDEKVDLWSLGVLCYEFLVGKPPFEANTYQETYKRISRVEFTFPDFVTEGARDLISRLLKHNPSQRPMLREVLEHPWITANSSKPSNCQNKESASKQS
As to conditions: at 1 µM.

The target of test [19] is T3, Aurora kinase A (Homo sapiens). The note with it: at 10 µM.

Sequence of Tyrosine-protein kinase BTK (Homo sapiens) (Q06187 whole entry): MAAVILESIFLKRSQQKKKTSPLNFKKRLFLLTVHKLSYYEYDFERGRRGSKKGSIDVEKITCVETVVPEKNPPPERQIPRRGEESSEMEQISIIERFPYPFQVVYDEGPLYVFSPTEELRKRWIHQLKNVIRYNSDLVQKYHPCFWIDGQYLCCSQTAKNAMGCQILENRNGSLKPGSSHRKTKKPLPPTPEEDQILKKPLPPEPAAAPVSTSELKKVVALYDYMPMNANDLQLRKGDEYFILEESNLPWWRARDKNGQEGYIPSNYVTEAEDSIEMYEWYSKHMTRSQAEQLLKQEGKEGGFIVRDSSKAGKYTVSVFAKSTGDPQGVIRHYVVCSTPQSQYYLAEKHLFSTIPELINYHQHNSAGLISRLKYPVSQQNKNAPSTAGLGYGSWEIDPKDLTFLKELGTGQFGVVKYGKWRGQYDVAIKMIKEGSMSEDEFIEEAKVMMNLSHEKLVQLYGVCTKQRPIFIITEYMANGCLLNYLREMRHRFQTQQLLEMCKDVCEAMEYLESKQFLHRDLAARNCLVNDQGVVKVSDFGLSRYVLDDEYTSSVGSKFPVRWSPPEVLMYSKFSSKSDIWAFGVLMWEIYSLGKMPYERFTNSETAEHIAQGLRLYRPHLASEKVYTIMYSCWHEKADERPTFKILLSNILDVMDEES
Sequence of Protein-tyrosine kinase 6 (Homo sapiens) (Q13882 whole entry, looked up): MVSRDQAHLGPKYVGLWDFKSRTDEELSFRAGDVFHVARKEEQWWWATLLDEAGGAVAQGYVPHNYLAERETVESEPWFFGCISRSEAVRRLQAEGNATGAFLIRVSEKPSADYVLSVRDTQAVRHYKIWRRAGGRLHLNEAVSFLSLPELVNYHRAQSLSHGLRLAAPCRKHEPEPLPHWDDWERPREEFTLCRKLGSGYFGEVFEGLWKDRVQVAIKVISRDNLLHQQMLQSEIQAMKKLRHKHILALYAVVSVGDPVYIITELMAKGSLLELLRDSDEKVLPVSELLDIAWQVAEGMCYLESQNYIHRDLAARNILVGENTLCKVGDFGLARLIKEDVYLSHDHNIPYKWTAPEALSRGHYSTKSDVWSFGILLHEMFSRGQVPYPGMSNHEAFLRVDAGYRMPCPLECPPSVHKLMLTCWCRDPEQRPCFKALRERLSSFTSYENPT
Sequence of Tyrosine-protein kinase Blk (Homo sapiens) (P51451 2-505 limits assumed): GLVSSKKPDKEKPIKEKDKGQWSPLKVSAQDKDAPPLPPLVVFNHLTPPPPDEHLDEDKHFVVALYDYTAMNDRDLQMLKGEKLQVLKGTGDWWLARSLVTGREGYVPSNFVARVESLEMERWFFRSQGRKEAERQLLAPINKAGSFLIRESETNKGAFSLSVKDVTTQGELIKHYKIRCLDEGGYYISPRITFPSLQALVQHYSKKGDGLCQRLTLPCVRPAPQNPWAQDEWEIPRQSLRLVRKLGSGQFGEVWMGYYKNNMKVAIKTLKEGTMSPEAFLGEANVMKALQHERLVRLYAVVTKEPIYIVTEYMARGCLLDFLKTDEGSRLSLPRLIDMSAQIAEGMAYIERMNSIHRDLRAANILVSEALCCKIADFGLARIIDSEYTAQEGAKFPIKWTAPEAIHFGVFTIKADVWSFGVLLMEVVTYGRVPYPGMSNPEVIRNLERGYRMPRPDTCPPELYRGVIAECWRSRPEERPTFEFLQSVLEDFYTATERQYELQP
Sequence of Aurora kinase B (Homo sapiens) (Q96GD4 whole entry): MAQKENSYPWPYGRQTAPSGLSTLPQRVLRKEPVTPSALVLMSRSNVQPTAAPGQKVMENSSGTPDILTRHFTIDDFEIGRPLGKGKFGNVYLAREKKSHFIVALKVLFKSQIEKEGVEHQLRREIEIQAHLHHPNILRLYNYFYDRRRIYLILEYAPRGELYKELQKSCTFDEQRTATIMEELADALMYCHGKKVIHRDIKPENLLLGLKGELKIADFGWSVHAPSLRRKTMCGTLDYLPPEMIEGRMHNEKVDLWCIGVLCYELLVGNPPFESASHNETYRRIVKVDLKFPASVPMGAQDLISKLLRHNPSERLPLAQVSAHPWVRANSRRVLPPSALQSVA

As for `CCOC(=O)c1c(C)[nH]c(/C=C2\C(=O)Nc3ccccc32)c1C`, the residual activity in test [1] was found to be 74%; in test [2] it was 61%; in [3], 84%; in test [4] it was 81%; in test [5], 89%; in test [6], 57%.
For `Nc1nc(Nc2ccc(S(N)(=O)=O)cc2)nn1C(=O)c1c(F)cccc1F`, the residual activity in [7] is 46%; in test [8] it was 34%; in [9], 8%; in [10], 6%; in test [11], 1%; in test [3], 56%. The residual activity was 13% in test [4]; 106% in [12]; 74% in test [13]; 74% in [5]; 9% in test [6].
As to `CCOc1nc(NC(=O)Cc2cc(OC)ccc2OC)cc(N)c1C#N`, the residual activity came to 78% in test [10]; 60% in [12]; 50% in test [13]; 81% in [14]; 78% in [15].
In the case of `O=C(Nc1ccc(Cl)cc1)c1ccccc1NCc1ccncc1`, the residual activity was found to be 81% in test [16]; 52% in test [17]; 39% in test [18]; 18% in test [19]; 100% in test [1]; 37% in test [2]. Moreover, the residual activity came to 70% in test [11], 21% in [12] and 1% in [13].
Take `Nc1nccc(-c2c(-c3ccc(F)cc3)ncn2C2CCNCC2)n1`: the residual activity in test [9] is 65%; in test [2], 72%; in test [11], 78%; in [13], 30%.
Turning to `Fc1ccc(-c2nc3n(c2-c2ccncc2)CCS3)cc1`, the residual activity in test [7] came to 83%; in [8], 96%; in [9], 77%; in [10], 98%; in test [11] it was 95%; in test [14], 100%. Further, the residual activity in test [15] turned out to be 98%.
For `N#C/C(=C\c1ccc(O)c(O)c1)C(=O)NCc1ccccc1`, the residual activity amounted to 77% in test [4] and 104% in test [5].
For `O=C(Nc1nc2ccccc2n1CCN1CCOCC1)c1cccc([N+](=O)[O-])c1`, the residual activity in test [7] was determined as 110%; in test [8], 100%; in [18] it was 101%; in test [19], 103%; in test [1], 100%; in test [2] it was 40%. In addition, the residual activity is 75% in [3]; 78% in [4]; 100% in [14]; 109% in test [15]; 111% in test [5]; 100% in test [6].
As to `O=C1Cc2c([nH]c3ccc([N+](=O)[O-])cc23)-c2ccccc2N1`, the residual activity in test [7] stood at 105%; in [16], 47%; in [8] it was 81%; in test [9], 76%; in test [19], 105%; in test [1], 48%. In addition, the residual activity in test [2] was 22%; in test [12], 111%; in [13], 107%; in test [5] it was 29%; in test [6] it was 33%.
As to `COc1ccc(COc2ccc(Cc3cnc(N)nc3N)cc2OC)cc1`, the residual activity in [17] is 117%; in test [18], 108%; in [19] it was 111%; in [1], 110%; in [2], 76%; in test [3], 80%. Also, the residual activity was determined as 74% in test [4] and 98% in [6].
As for `COc1ccc(Cl)cc1NC(=O)Nc1cc(C)nc2ccccc12`, the residual activity came out at 87% in test [16]; 145% in test [17]; 89% in test [18]; 136% in test [19]; 98% in [3]; 88% in test [4]. For the same compound, in [6], the residual activity is 78%.
Regarding `O=C1NC(=O)C(c2cn(CCCO)c3ncccc23)=C1c1cnccn1`, the residual activity in test [7] was 78%; in [18] it was 78%; in test [19], 81%; in test [1], 14%; in [2], 9%; in test [10] it was 97%. For the same compound, the residual activity came to 88% in [11]; 61% in test [3]; 59% in test [4]; 78% in [5]; 69% in test [6].
